Laboratory results: PubChem BioAssay
Calls of active or inactive are those of the source. Unless noted, the rule behind the calls is not given here.

How the values were obtained:
[1] = test system: Wnt5a (protein binding on small-molecule microarray); assay: Wnt5a binders on small-molecule microarray, primary screen, biophysical, 635/667 nm fluorescence (AID 1142); settings: 635 nm fluorescence, higher = more signal;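 note: fluorescence read at 667 nm with signal to noise per printed feature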
[2] = cell viability in Huh7 cells, primary screen, cytotoxicity control for HCV replication inhibitor project, CellTiter-Glo luminescence, basal, 48 h (AID 1143); settings: Huh7 HCV replicon, higher = more signal, called active from +8 up or from −8 down;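 note: Huh7 hepatoma cells carrying a hepatitis C replication reporter with no stimulus; test concentration not given here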
[3] = P. aeruginosa biofilm formation inhibitors, primary screen, PAO1 strain, BacTiter-Glo luminescence, LB-PBS (AID 1144); settings: 12 h, higher = more signal
[4] = CREB reporter modulators without forskolin, primary screen, cell-based, PC12, CRE-LacZ reporter, unstimulated (AID 1145); settings: no forskolin, luminescence, 4.5 h, higher = more signal, called active from +8 up or from −8 down
[5] = CREB reporter modulators under forskolin, primary screen, cell-based, PC12, CRE-LacZ reporter, forskolin-stimulated (AID 1146); settings: luminescence, 4.5 h, higher = more signal, called active from +8 up or from −8 down;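 note: PC12 cells with 6xCRE LacZ reporter stimulated by forskolin 10 µM; beta-galactosidase reporter signal reflecting CREB driven transcription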
[6] = target: Streptavidin (Streptomyces avidinii) (UniProt P22629); assay: streptavidin binders on small-molecule microarray, primary screen, artefact control for SMM compound annotation, biophysical, 635/667 nm fluorescence (AID 1147); settings: streptavidin binding, higher = more signal;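 note: signal reflects streptavidin binding to arrayed compounds as a control protein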
[7] = small-molecule binders of probe aInhba, primary screen, biochemical, small-molecule microarray, 635/667 nm fluorescence (AID 1148); settings: higher = more signal;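 note: score merges 667nm spot fluorescence with signal-to-noise for antibody binding to printed compounds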
[8] = target: Torsin-1A (Homo sapiens) (UniProt O14656); assay: torsin A binders from cell lysate, primary screen, small-molecule microarray, wild-type, 635/667 nm (AID 1149); settings: COS7 hTOR1A-WT lysate, 635 nm fluorescence, higher = more signal
[9] = target: Torsin-1A (Homo sapiens) (UniProt O14656); assay: small-molecule binders of mutant TOR1A in lysate, primary screen, cell lysate, small-molecule microarray, COS7 lysate, 635/667 nm fluorescence (AID 1150); settings: COS7 hTOR1A mutant lysate, 635 nm fluorescence, higher = more signal;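 note: score pools 667 nm emission and signal to noise measuring lysate protein binding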
[10] = test system: Sonic hedgehog protein (Shh); assay: small-molecule binders of Shh protein, primary screen, biochemical, small-molecule microarray, 635/667 nm fluorescence (AID 1151); settings: small-molecule microarray binding, 635 nm fluorescence; higher = more signal;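 note: Shh protein binding to compounds spotted on small-molecule microarray slides; score combines spot fluorescence intensity with signal-to-noise across triplicate slides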

Torsin-1A (Homo sapiens), sequence (O14656 whole entry, looked up): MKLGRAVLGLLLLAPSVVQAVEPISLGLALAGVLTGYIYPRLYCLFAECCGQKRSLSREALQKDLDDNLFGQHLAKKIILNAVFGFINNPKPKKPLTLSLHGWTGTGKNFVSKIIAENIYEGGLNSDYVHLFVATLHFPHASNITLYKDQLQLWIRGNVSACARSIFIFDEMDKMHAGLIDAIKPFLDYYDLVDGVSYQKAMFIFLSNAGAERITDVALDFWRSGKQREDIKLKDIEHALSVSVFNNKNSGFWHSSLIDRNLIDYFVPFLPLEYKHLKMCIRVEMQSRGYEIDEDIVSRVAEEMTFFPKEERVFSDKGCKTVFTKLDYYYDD
Streptavidin (Streptomyces avidinii), sequence (P22629 whole entry, looked up): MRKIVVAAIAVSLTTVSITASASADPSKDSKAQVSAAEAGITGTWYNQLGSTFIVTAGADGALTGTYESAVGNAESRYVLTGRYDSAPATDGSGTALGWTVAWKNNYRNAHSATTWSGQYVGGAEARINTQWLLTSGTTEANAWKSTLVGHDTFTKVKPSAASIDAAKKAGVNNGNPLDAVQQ

| SMILES | composite z-score [1] | z-score [2] | z-score [3] | z-score [4] | z-score [5] | composite z-score [6] | composite z-score [7] | composite z-score [8] | composite z-score [9] | composite z-score [10] |
| --- | --- | --- | --- | --- | --- | --- | --- | --- | --- | --- |
| CC(C)[Si]1(C(C)C)O[C@@H](c2ccccc2)c2cc(C3CC3)nc(-c3ccccc3)c21 | -0.0654 | 0.414 (inactive) | -0.134 (inactive) | -0.258 (inactive) | -0.541 (inactive) | 0.0887 | -0.207 | -1 | -0.124 | 0.397 |
| CC[C@@H](c1ccccc1)n1c(=O)n2n(c1=O)[C@H]1[C@H](O)[C@@H]3O[C@@H]3C(=NOCC(C)C)[C@H]1CC2 | -0.11 | 0.529 (inactive) | 0.51 (inactive) | 0.786 (inactive) | 0.671 (inactive) | -0.36 | -0.0405 | -0.132 | -0.115 | 0.636 |
| COC(=O)[C@@H]1CCCN1C(=O)[C@@H](C)CO | 0.111 | -2.44 (inactive) | -0.985 (inactive) | -0.347 (inactive) | -0.397 (inactive) | 0.746 | -0.183 | 1.26 | 0.546 | 0.202 |
| COCCCNC(=O)[C@@]1(C)c2ccccc2C(=O)N(Cc2ccc(OC(F)(F)F)cc2)[C@H]1c1ccc(CO)cc1 | -0.0685 | -1.27 (inactive) | -0.27 (inactive) | 0.585 (inactive) | -0.0912 (inactive) | -0.773 | 0.185 | 0.13 | -0.17 | -0.32 |
| CC1CC/C=C\[C@H]2OC34C=CCN(Cn5nnc6ccccc65)C(=O)[C@H]3N(CCO)C(=O)[C@@H]4C2C(=O)O1 (stereo not given in full) | -0.335 | -2.74 (inactive) | -2.49 (inactive) | -1.44 (inactive) | -1.01 (inactive) | -0.923 | -0.0719 | 2.73 | 2.11 | -0.0981 |
| N#Cc1ccc(NN2C(C(O)c3cc(C(F)(F)F)cc(C(F)(F)F)c3)C=CC3C(=O)N(c4ccccc4)C(=O)C32)cc1 (stereo not given) | 0.261 | -2.24 (inactive) | -0.875 (inactive) | 0.822 (inactive) | -0.389 (inactive) | 1.39 | 0.231 | 1.43 | 1.06 | -0.0099 |
| CC(=O)OC[C@H]1O[C@@H](ON=C(C)CCN2CCc3nc(-c4ccccc4)c(-c4ccccc4)cc3C2)[C@H](OC(C)=O)[C@@H](OC(C)=O)[C@@H]1OC(C)=O | 0.344 | -0.228 (inactive) | 0.305 (inactive) | 1.41 (inactive) | 0.0789 (inactive) | 0.65 | 0.134 | 0.054 | 0.257 | 1.12 |
| CCc1cc2c(nc1CC)CCN(CCC(C)=NOC[C@@H](O)COCc1ccco1)C2 | 0.391 | -0.112 (inactive) | 0.132 (inactive) | 2.16 (inactive) | 0.785 (inactive) | 0.536 | 0.149 | 3.95 | 3.64 | 2.31 |
| COCC1=C2[C@@H](CCc3ccccc3)OB(O)C[C@@H]2n2c(=O)n(-c3ccccc3)c(=O)n2C1 | 0.102 | -0.405 (inactive) | 0.523 (inactive) | 2.22 (inactive) | -0.714 (inactive) | -0.324 | -0.082 | -0.0531 | -0.066 | 0.966 |
| CCOC(=O)CCN1C(=O)[C@H]2[C@H]3[C@H](O)[C@H](O)CC(=NOC[C@@H](O)COCc4ccco4)[C@H]3CC[C@H]2C1=O | -0.0068 | -4.31 (inactive) | -0.284 (inactive) | 1.41 (inactive) | 0.749 (inactive) | 0.0794 | -0.0627 | 0.291 | 0.18 | 0.856 |
| COC(=O)C1=CCC(c2cccc(Cl)c2)O1 (stereo not given) | -0.241 | -4.35 (inactive) | -1.52 (inactive) | 0.388 (inactive) | -0.551 (inactive) | -0.0713 | 0.0742 | 0.0026 | -0.58 | -0.534 |
| COC(=O)[C@@]1(Cc2ccc(F)cc2)[C@@H]2C(=CC(=O)[C@H]2CC(=O)C(=O)N(C)C)CN1C(=O)c1ccccc1 | 0.392 | -3.59 (inactive) | 0.504 (inactive) | -0.179 (inactive) | -0.196 (inactive) | 1.7 | 0.38 | -0.441 | 0.283 | -0.367 |
| COCCOC(=O)N1C(=O)[C@@]2(c3cc(C#CC4(O)CCCCCC4)ccc31)[C@H](c1ccc(OCCO)cc1)N1[C@H](c3ccccc3)[C@H](c3ccccc3)OC(=O)[C@H]1[C@@H]2C(=O)NC[C@H](O)c1ccccc1 | 0.524 | -5.42 (inactive) | -0.903 (inactive) | -0.61 (inactive) | 0.753 (inactive) | 0.246 | 0.0658 | 0.225 | 0.514 | 1.23 |
| O=C1[C@H]2[C@H]3[C@H](O)[C@H](O)CC(=NO[C@@H]4O[C@H](CO)[C@@H](O)[C@H](O)[C@H]4O)[C@@H]3CC[C@H]2C(=O)N1Cc1ccc2c(c1)OCO2 | 0.163 | 0.548 (inactive) | 0.572 (inactive) | 0.245 (inactive) | 0.366 (inactive) | 0.335 | -0.0506 | 0.35 | 0.254 | 0.666 |
